Test results from PubChem BioAssay (Tox21).
Inconclusive results are not listed. The source made the active and inactive calls. Unless noted, calls come from the whole dose curve; as a rule, active = well fitted curve in the direction sought with a large enough effect in the repeat runs; inconclusive = weak or mixed curves; inactive = no such curve, though single readings can be large; an effect the other way counts as inactive or inconclusive.

Key:
[1] = qHTS assay to identify small molecule antagonists of the sonic hedgehog signaling (Shh) pathway (AID 1259369; calls by dose curve; note: nearly all actives have a fitted effect of over 45% in size)
How it was run: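 3T3Gli1-Luc, conditioned-medium-stimulated, 24hr cpd, 37C/5% CO2; Gli1-driven firefly Luc luminescence after 30min RT with luciferase reagent. Cells plated 4hr before cpd.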

[2] = qHTS assay to identify small molecule agonists of the androgen receptor (AR) signaling pathway in the presence of an antagonist - cell viability counter screen (AID 1259379);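 note: MDA-kb2 human breast cancer cells carrying an MMTV luciferase reporter; series mostly up to about 92 µM; nearly all actives have a fitted effect of over 25% in size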
How it was run: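 Cells: MDA-kb2 (MMTV-luc, AR and GR elements), 3,000/well, 5 hr settle. Added: nilutamide 3.0uM final, then compounds (15 conc.). Incubation: 16 hr, 37C, no CO2. Read-out: CellTiter-Fluor, 1 hr, fluorescence.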

[3] = qHTS assay to identify small molecule agonists of the estrogen receptor beta (ER-beta) signaling pathway - cell viability counter screen (AID 1259380); note: nearly all actives have a fitted effect of over 30% in size
How it was run: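 HEK293T ER-beta-UAS-bla; 2% CS-FBS; 6 hr pre-plate, 16 hr cpd at 37C/5% CO2; LiveBLAzer read first, then CellTiter-Glo 30 min RT, luminescence.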

[4] = qHTS assay to identify small molecule antagonists of the estrogen receptor beta (ER-beta) signaling pathway - cell viability counter screen (AID 1259382);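 note: HEK293T cells carrying ER-beta-UAS-bla reporter stimulated with estradiol; series mostly up to about 92 µM; nearly all actives have a fitted effect of over 55% in size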
How it was run: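 Cells: ER-beta-UAS-bla HEK293T, 2,000/well, 2% CS-FBS, 6 hr settle. Cpd + E2 (1nM final), 16 hr, 37C/5% CO2. Bla FRET substrate 2 hr RT, then CellTiter-Glo 30 min RT, luminescence.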

[5] = qHTS assay to identify small molecule agonists or antagonists of the thyroid stimulating hormone receptor (TSHR) signaling pathway - wild type cell line counter screen (AID 1259384; calls by dose curve)
How it was run: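 Counter screen in untransfected Hek293: compounds (15-point titration, triplicate) plus phosphodiesterase inhibitor Ro20-1724 added after 18 h plating; 30 min RT. Intracellular cAMP via competitive d2/cryptate immunoassay, 1 h incubation.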

[6] = qHTS assay to identify small molecule agonists of the estrogen receptor alpha (ER-alpha) signaling pathway in the presence of an antagonist - cell viability counter screen (AID 1259386);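 note: cells exposed to compounds for 22 h at 37 °C before the viability read; nearly all actives have a fitted effect of over 30% in size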; note: potency is the fitted concentration of half-maximal effect; for activity change, negative = cytotoxicity: series mostly up to about 92 µM
How it was run: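 VM7Luc4E2, stripped-serum pre-culture 5 d; 24hr plating; +ICI-182,780 10.0nM final; cpds 15 conc, 22hr, 37C/5% CO2; CellTiter-Fluor added at 21hr, fluorescence 1hr later.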

[7] = biological target: Progesterone receptor (Homo sapiens) (UniProt P06401); experiment: qHTS assay to identify small molecule agonists of the progesterone receptor (PR) signaling pathway (AID 1346784; calls by dose curve; note: nearly all actives have a fitted effect of over 30% in size)
How it was run: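 PR-UAS-bla HEK 293T cells (beta-lactamase reporter under UAS) in 2% charcoal-stripped FBS, dosed with 23 nL compound after 6 hr, incubated 16hr at 37C. LiveBLAzer B/G FRET substrate added, fluorescence read after 2 hours.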

[8] = biological target: Progesterone receptor (Homo sapiens) (UniProt P06401); experiment: qHTS assay to identify small molecule antagonists of the progesterone receptor (PR) signaling pathway (AID 1346795; active = well fitted inhibition curve with a large enough effect in the signal ratio in the repeat runs, not every such curve was filed as active; the % refers to the signal ratio)
How it was run: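 PR-UAS-bla HEK293T cells with beta-lactamase reporter under UAS control, in 2% charcoal-stripped FBS, treated with compounds plus 1 nM promegestone (R5020, final) for 16 hr at 37C. Read-out: FRET beta-lactamase substrate fluorescence after 2 hr at room temperature.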

[9] = qHTS assay to identify small molecule agonists of the progesterone receptor (PR) signaling pathway - cell viability counter screen (AID 1346799; calls by dose curve; note: nearly all actives have a fitted effect of over 45% in size)
How it was run: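 Counter screen in the PR-UAS-bla HEK293T wells (2% charcoal-stripped FBS, 16 h compound exposure at 37 C) after the bla read. CellTiter-Glo added, 30 min at room temperature, luminescence read as cell viability.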

[10] = qHTS assay to identify small molecule agonists of the TGF-beta/Smad signaling pathway - cell viability counter screen (AID 1346829); note: top concentration of the series differs between compounds; nearly all actives have a fitted effect of over 45% in size
How it was run: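 Tox21 qHTS format: SBE-bla HEK 293T cells treated with DMSO-dissolved compounds for 5 hr; CellTiter-Glo luminescence after 30 min at room temperature.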

[11] = qHTS assay to identify small molecule agonists of the TGF-beta/Smad signaling pathway (AID 1346859; active = well fitted activation curve with a large enough effect in the signal ratio in the repeat runs, not every such curve was filed as active; the % refers to the signal ratio; note: series mostly up to about 77 µM)
How it was run: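 SBE-bla HEK293T cells plated overnight, then compound exposure for 5 h at 37 C. Beta-lactamase reporter read with LiveBLAzer B/G FRET substrate after 2 h at room temperature, fluorescence at 405 nm excitation, 460/530 nm emission.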

[12] = biological target: Thyrotropin-releasing hormone receptor (Homo sapiens) (UniProt P34981); experiment: qHTS assay to identify small molecule antagonists of the thyrotropin-releasing hormone receptor (TRHR) signaling pathway (AID 1346877; active = well fitted inhibition curve with a large enough effect in the repeat runs, not every such curve was filed as active; note: series mostly up to about 51 µM)
How it was run: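 Intracellular calcium fluorescence, read kinetically every second over 3 min, reports TRH-evoked signalling in HEK293 cells carrying TRHR. Test compounds were added 5 min ahead of a 1 nM TRH challenge.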

[13] = biological target: Thyrotropin-releasing hormone receptor (Homo sapiens) (UniProt P34981); experiment: qHTS assay to identify small molecule agonists of the thyrotropin-releasing hormone receptor (TRHR) signaling pathway (AID 1346891; calls by dose curve; note: series mostly up to about 58 µM)
How it was run: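 HEK293 cells expressing TRHR plated 18 h at 37 C/5% CO2, calcium dye-loaded 2 h at 37 C, then compound added (agonist mode); kinetic calcium fluorescence read 3 min at 1 s intervals; 15 concentrations in triplicate.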

[14] = biological target: Thyrotropin receptor (Homo sapiens) (UniProt P16473); experiment: qHTS assay to identify small molecule antagonists of the thyroid stimulating hormone receptor (TSHR) signaling pathway (AID 1259385; calls by dose curve; note: nearly all actives have a fitted effect of over 20% in size)
How it was run: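 Antagonist mode: compound-treated TSHR-expressing HEK293 cells were stimulated with 1.5 ng/mL TSH (final) in presence of Ro20-1724 for 30 min at RT. HTRF cAMP detection after 1 h; each compound tested at 15 concentrations, triplicate.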

[15] = qHTS assay to identify small molecule antagonists of the TGF-beta/Smad signaling pathway - cell viability counter screen (AID 1346824); note: nearly all actives have a fitted effect of over 50% in size
How it was run: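 Cytotoxicity counter-screen run in the same wells as the beta-lactamase Smad reporter read: CellTiter-Glo luminescence after 30 min at room temperature. HEK 293T SBE-bla cells had 5 hr compound exposure at 37 C with TGF-beta1 (0.25 ng/mL stock).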

[16] = biological target: Estrogen receptor (Homo sapiens) (UniProt P03372); experiment: qHTS assay to identify small molecule agonists of the estrogen receptor alpha (ER-alpha) signaling pathway in the presence of an antagonist (AID 1259383; calls by dose curve; note: top concentration of the series differs between compounds; nearly all actives have a fitted effect of over 15% in size)
How it was run: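 VM7Luc4E2, endog. ER-alpha + 4×ERE-luc; charcoal-stripped FBS, phenol red-free, 5 d; 24hr plating; +10.0nM ICI-182,780 (final); cpds 15 conc, 22hr, 37C/5% CO2; ONE-Glo luminescence.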

[17] = qHTS assay to identify small molecule antagonists of the progesterone receptor (PR) signaling pathway - cell viability counter screen (AID 1346798); note: series mostly up to about 92 µM; nearly all actives have a fitted effect of over 50% in size
How it was run: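 PR-UAS-bla HEK293T cells, 3,000/well in 2% charcoal-stripped FBS medium, dosed with compounds plus R5020 agonist and incubated 16 h at 37C. Viability then measured in the same wells by CellTiter-Glo luminescence after 30 min at RT.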
% is set by controls: 0 for no effect and ±100 for the full control effect.

Estrogen receptor (Homo sapiens), sequence (P03372 whole entry, looked up): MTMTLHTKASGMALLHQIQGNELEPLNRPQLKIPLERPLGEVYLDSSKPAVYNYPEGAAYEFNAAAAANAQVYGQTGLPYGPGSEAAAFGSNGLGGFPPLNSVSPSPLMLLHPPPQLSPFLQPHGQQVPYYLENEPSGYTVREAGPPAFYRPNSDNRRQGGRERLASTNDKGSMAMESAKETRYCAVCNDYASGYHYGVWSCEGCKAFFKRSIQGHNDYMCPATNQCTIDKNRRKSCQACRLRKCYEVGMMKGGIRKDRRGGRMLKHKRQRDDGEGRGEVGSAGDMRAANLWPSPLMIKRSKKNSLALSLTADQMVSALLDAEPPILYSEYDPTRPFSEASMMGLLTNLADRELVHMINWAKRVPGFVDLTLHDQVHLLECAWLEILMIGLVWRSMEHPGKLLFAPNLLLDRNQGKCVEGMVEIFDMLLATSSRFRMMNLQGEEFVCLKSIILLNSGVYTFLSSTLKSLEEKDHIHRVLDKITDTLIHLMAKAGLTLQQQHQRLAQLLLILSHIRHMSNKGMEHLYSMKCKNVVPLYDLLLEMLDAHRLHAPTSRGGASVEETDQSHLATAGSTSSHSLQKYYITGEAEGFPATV
Progesterone receptor (Homo sapiens), sequence (P06401 whole entry, looked up): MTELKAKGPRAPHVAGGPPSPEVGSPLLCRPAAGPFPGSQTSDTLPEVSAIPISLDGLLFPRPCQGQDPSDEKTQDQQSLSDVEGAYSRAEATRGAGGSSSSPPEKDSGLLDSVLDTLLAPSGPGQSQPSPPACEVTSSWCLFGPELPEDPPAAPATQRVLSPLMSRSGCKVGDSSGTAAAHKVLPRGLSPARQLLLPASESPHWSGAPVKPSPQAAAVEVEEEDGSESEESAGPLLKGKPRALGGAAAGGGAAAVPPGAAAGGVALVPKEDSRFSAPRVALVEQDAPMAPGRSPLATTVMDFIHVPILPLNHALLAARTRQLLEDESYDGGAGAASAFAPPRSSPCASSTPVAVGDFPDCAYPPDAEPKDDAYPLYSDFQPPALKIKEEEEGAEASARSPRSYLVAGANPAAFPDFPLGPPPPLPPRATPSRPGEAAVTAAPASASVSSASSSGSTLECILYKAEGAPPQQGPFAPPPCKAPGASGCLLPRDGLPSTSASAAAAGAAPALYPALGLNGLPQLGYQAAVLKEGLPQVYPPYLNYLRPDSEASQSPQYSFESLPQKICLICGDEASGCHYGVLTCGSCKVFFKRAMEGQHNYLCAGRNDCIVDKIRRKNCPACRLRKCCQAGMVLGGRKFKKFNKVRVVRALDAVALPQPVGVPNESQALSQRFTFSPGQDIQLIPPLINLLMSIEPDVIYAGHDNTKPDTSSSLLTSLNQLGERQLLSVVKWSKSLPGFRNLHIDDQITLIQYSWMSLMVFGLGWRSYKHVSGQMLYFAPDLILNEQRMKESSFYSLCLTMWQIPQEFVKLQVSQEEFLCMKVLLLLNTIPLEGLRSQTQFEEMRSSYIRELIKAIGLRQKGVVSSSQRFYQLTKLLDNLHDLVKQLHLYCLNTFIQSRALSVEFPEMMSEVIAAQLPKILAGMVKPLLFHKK
Thyrotropin receptor (Homo sapiens), sequence (P16473 whole entry, looked up): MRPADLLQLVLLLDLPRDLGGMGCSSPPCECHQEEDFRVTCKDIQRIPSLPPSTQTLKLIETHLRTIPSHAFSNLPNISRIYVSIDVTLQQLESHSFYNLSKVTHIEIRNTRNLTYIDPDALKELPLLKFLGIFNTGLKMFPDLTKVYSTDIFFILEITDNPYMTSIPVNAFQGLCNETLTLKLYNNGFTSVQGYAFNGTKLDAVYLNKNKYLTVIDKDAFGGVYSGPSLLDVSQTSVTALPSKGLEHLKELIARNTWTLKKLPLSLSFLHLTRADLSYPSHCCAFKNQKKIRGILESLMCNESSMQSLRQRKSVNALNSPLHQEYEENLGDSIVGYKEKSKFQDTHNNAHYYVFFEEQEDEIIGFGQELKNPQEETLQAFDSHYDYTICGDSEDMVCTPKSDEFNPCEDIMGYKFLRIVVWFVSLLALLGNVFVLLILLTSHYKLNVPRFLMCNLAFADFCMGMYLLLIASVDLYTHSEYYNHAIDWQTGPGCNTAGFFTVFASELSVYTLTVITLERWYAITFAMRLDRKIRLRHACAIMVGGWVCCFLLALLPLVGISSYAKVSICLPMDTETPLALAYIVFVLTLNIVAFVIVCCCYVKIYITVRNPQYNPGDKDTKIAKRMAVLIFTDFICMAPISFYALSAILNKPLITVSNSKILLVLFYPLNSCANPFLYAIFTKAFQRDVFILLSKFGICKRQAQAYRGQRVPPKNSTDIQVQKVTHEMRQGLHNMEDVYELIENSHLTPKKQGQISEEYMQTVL
Thyrotropin-releasing hormone receptor (Homo sapiens), sequence (P34981 whole entry, looked up): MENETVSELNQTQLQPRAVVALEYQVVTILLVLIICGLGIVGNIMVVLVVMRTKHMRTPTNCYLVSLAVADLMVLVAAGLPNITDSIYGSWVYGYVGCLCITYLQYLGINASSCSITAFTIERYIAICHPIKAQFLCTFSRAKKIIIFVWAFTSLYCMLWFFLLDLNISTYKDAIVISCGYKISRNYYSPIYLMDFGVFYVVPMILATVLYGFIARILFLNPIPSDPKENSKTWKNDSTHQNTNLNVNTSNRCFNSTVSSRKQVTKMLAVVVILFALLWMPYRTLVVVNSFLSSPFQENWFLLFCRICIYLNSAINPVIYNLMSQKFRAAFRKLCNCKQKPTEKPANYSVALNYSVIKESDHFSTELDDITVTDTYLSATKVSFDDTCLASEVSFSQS

CC(C)C[C@@H](N)C(=O)O
inactive: activity change, negative = inhibition [1] 18.9% [at 19 µM] | activity change, negative = cytotoxicity [2] 0.366% [at 19 µM] | activity change, negative = cytotoxicity [3] 2.37% [at 19 µM] | activity change, negative = cytotoxicity [4] 1.92% [at 19 µM] | cAMP activity change [5] 1.68% [at 18.9 µM] | activity change, negative = cytotoxicity [6] 2.39% [at 19 µM] | activation [7] -1.5% [at 19 µM] | activity change, negative = inhibition [8] 12.3% [at 18.9 µM] | activity change, negative = cytotoxicity [9] -1.58% [at 19 µM] | activity change, negative = cytotoxicity [10] 15.2% [at 15.8 µM] | activation [11] 0.277% [at 15.8 µM] | activity, negative = inhibition [12] -3.99% [at 10.5 µM] | activation [13] -0.187% [at 11.8 µM]

CN(C)C(=O)Oc1ccc[n+](C)c1
inactive: Potency [1] | Potency [2] | Potency [3] | outcome [4] | outcome [5] | outcome [14] | Potency [6] | Potency [7] | Potency [8] | Potency [9] | outcome [15] | outcome [10] | outcome [11]

NC(CCC(=O)O)C(=O)O (stereo not drawn)
inactive: Potency [1] | Potency [2] | outcome [4] | outcome [16] | outcome [5] | outcome [14] | Potency [6] | Potency [7] | Potency [8] | Potency [17] | Potency [9] | outcome [15] | outcome [10] | outcome [11] | outcome [12] | Potency [13]

CCN[C@@H]1C[C@H](N)[C@@H](OC2OC(CN)=CCC2N)[C@H](O)[C@H]1O[C@H]1OC[C@](C)(O)[C@H](NC)[C@H]1O (stereo partly drawn)
inactive: activity change, negative = inhibition [1] 2.07% [at 0.349 µM] | activity change, negative = cytotoxicity [2] 0.828% [at 0.35 µM] | activity change, negative = cytotoxicity [4] 16.4% [at 0.349 µM] | activity change, negative = cytotoxicity [6] 7.38% [at 0.349 µM] | activation [7] 0.0091% [at 0.349 µM] | activity change, negative = inhibition [8] 9.29% [at 0.348 µM] | activity change, negative = cytotoxicity [17] 4.73% [at 0.348 µM] | activity change, negative = cytotoxicity [9] -2.08% [at 0.349 µM] | activity change, negative = cytotoxicity [10] -2.15% [at 0.29 µM] | activation [11] -2.06% [at 0.29 µM] | activity, negative = inhibition [12] 0.737% [at 0.194 µM] | activation [13] -0.947% [at 0.218 µM]

Cc1ccnc(NS(=O)(=O)c2ccc(N)cc2)n1
inactive: Potency [1] | Potency [2] | Potency [3] | outcome [4] | outcome [16] | outcome [5] | Potency [6] | Potency [8] | Potency [17] | Potency [9] | outcome [15] | outcome [10] | outcome [11]

CNCC(O)c1ccc(O)c(O)c1 (stereo not drawn)
active: Potency [6] 29.8 µM
inactive: Potency [1] | Potency [2] | Potency [3] | outcome [4] | outcome [16] | outcome [14] | Potency [7] | Potency [8] | Potency [17] | Potency [9] | outcome [15] | Potency [13]

CC[N+](C)(CC)CCOC(=O)C1c2ccccc2Oc2ccccc21
inactive: Potency [1] | Potency [2] | Potency [3] | outcome [4] | outcome [5] | outcome [14] | Potency [6] | Potency [7] | Potency [8] | Potency [17] | Potency [9] | outcome [15] | outcome [10] | Potency [13]

COc1ccccc1OCC1CNC(=O)O1 (stereo not drawn)
inactive: Potency [1] | Potency [2] | Potency [3] | outcome [4] | outcome [5] | Potency [6] | Potency [7] | Potency [8] | Potency [17] | Potency [9] | outcome [15] | outcome [11] | outcome [12] | Potency [13]

CCC1C(=O)OCC1Cc1cncn1C (stereo not drawn)
inactive: Potency [1] | Potency [2] | Potency [3] | outcome [4] | outcome [16] | outcome [5] | Potency [6] | Potency [7] | Potency [8] | Potency [17] | outcome [15] | outcome [10] | outcome [11] | outcome [12] | Potency [13]
